In PubChem BioAssay (NCI):
The panel holds about 79,000 compounds, 15% with a hit somewhere; the sample as a whole holds those more often. No stated cut-off is given here; in the data, active means growth inhibition above about 70%; inactive means the rest.

Assays:
[1] = NCI Yeast Anticancer Drug Screen. Data for the rad50 strain (AID 155);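 further: 0% = growth of vehicle-only cultures of the same strain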; conditions: S. cerevisiae rad50 strain growth inhibition; at 50.0 µM; stronger effect = higher value
Summary of the method: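 Vehicle-treated cultures provide the reference for the growth inhibition reported for compound-exposed, repair-deficient yeast.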

[2] = NCI Yeast Anticancer Drug Screen. Data for the mec2-1 strain (AID 157); conditions: S. cerevisiae mec2-1 strain, at 50.0 µM, stronger effect = higher value
Summary of the method: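 Using mec2-1 yeast: add compound, measure growth, express inhibition versus vehicle-treated cultures.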

[3] = NCI Yeast Anticancer Drug Screen. Data for the sgs1 mgt1 strain (AID 161);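 further: 0% = growth of cultures given vehicle only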; conditions: S. cerevisiae sgs1 mgt1 strain, at 50.0 µM, stronger effect = higher value
Summary of the method: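 Yeast cells carrying a defined DNA-repair defect were exposed to test compounds. Growth inhibition was measured relative to vehicle-treated controls.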

[4] = NCI Yeast Anticancer Drug Screen. Data for the cln2 rad14 strain (AID 165);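 further: 0% = growth equal to vehicle treated cultures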; conditions: S. cerevisiae cln2 rad14 strain, at 50.0 µM, stronger effect = higher value
Summary of the method: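 Yeast strain cln2 rad14, bearing defects in cell cycle control and DNA repair, serves as the test system; values reflect growth inhibition compared with vehicle.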

[5] = NCI Yeast Anticancer Drug Screen. Data for the bub3 strain (AID 167); conditions: S. cerevisiae bub3 mutant strain, at 50.0 µM, stronger effect = higher value
Summary of the method: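 Mutant yeast screening strain plus compound; vehicle-treated cultures serve as the 0% inhibition reference.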

[6] = NCI Yeast Anticancer Drug Screen. Data for the mlh1 rad18 strain (AID 175); conditions: S. cerevisiae mlh1 rad18 strain growth inhibition; at 50.0 µM; stronger effect = higher value
Summary of the method: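 Steps: expose repair-defective yeast to compound; measure growth; express inhibition against vehicle-treated controls.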

Measured: growth inhibition

N#Cc1ccc(NC(=O)C(CC(=O)OCc2ccccc2)NC(=O)OCc2ccccc2)cc1 (configuration not stated)
inactive: [1] -2.75% | [2] 4.65% | [3] 3.85% | [4] 7.3% | [5] 50.8% | [6] -8.05%

CC(C)C(=O)C(C)(C)CCc1ccccn1
inactive: [1] -23.4% | [2] -24.8% | [3] -28.6% | [4] -15.8% | [5] -12.2% | [6] -8.35%

C=CC(C)(C)NC(C(=O)N1CCC[C@H]1c1nc(-c2nc(C(=O)OCC=C(C)C)c(C)o2)c(C)o1)C(C)C (some centres not stated)
inactive: [1] -4.25% | [2] -10.7% | [3] 15.6% | [4] -11.3% | [5] 3.05% | [6] -2.85%

O=S1c2ccccc2Sc2ccccc21
inactive: [1] 2.65% | [2] -8.4% | [3] -5.05% | [4] 1.6% | [5] -2% | [6] -2.25%

c1ccc2c(c1)OCCOCCOc1ccccc1OCCO2
inactive: [1] -3.6% | [2] 0.4% | [3] 0.95% | [4] 17.8% | [5] -6.5% | [6] -3.65%

[N-]=[N+]=Nc1ccccc1C(=O)NC(=O)Nc1ccccc1
inactive: [1] -14.1% | [2] 1.95% | [3] 5.5% | [4] -19.2% | [5] 2.45% | [6] -2.1%

O=[N+]([O-])c1ccc(N=P(c2ccccc2)(c2ccccc2)c2ccccc2)n2nnnc12
inactive: [1] 1.25% | [2] -27.8% | [3] -4.65% | [4] -10.2% | [5] -15.2% | [6] -6.85%

COc1c(NC(=O)Nc2ccc(SC)cc2)cccc1[N+](=O)[O-]
inactive: [1] 2.35% | [2] 15.6% | [3] 23.6% | [4] 5.1% | [5] 41.3% | [6] 9.65%

CN(C)c1ccc(C=C(c2ccc(N)cc2)c2ccc(N)cc2)cc1
inactive: [1] 9.25% | [2] -1.05% | [3] 24.3% | [4] -0.6% | [5] 52.4% | [6] 20.6%

O=C1C2CCC(C2)C12CC1(c3ccccc3)C(=O)c3ccccc3N1O2 (configuration not stated)
inactive: [1] -9% | [2] -31.6% | [3] -25.1% | [4] 8.85% | [5] 0.25% | [6] -27.4%

O=C(CC(=O)C(F)(F)F)Nc1cccc2ccccc12
inactive: [1] 6.65% | [2] -3.1% | [3] 10.6% | [4] -84.5% | [5] 0.1% | [6] 1.05%

CC1=CC(C)S(=O)(=O)C1 (configuration not stated)
inactive: [1] -38.4% | [2] -46.2% | [3] -89.1% | [4] -5.7% | [5] -57.8% | [6] -16.7%

O=C1CSC(c2cccc(C(F)(F)F)c2)N1c1nncs1 (configuration not stated)
inactive: [1] 10.5% | [2] 2.15% | [3] 19.6% | [4] 7.95% | [5] 16.6% | [6] 15.1%

CC(C)C(=O)OCCCc1ccccc1
inactive: [1] 11.7% | [2] -5.3% | [3] 1.8% | [4] 7.45% | [5] 21.5% | [6] 12.8%

NC(=S)N/N=C/c1ccc2c(c1)OCO2
inactive: [1] 1.55% | [2] 25.8% | [3] 9% | [4] 47.4% | [5] 22.9% | [6] 13.1%

c1ccc(C2CCCN2)cc1 (configuration not stated)
inactive: [1] 6% | [2] -12.4% | [3] -11% | [4] 6.25% | [5] -1.4% | [6] 4%

CC1(C)CC(O)=CC(=O)N1
inactive: [1] 15.9% | [2] -5.75% | [3] -3.85% | [4] 11.7% | [5] 10.3% | [6] 4.45%

COc1cccc(N2C(=O)[C@H]3[C@H]4CC(C(C)(C)C)CC[C@H]4c4c([nH]c5ccccc45)[C@H]3C2=O)c1 (some centres not stated)
inactive: [1] 1.65% | [2] -18.9% | [3] 8.25% | [4] 31.7% | [5] -9.4% | [6] -2.4%

Cc1cc(C)c(/C(O)=C/C(=S)N2CCOCC2)c(C)c1
inactive: [1] 33.5% | [2] 14.1% | [3] 43.1% | [4] -33% | [5] -15.3% | [6] 32.6%

[N-]=[N+]=NCN1C(=O)C2C3C=CC(C2C1=O)C1C2C(=O)N(CN=[N+]=[N-])C(=O)C2C31 (configuration not stated)
inactive: [1] -3.2% | [2] -4.1% | [3] -39.4% | [4] 4.4% | [5] -25.8% | [6] -42.1%

CNC(=O)Nc1ccc(C(=O)OCC(C)C)cc1
inactive: [1] 6.4% | [2] 8.7% | [3] 12.9% | [4] -34.1% | [5] -22.1% | [6] 7.45%

CN(C(=O)c1cccs1)C(=S)N1CCN(c2ccccn2)CC1
inactive: [1] -84.2% | [2] -57.6% | [3] -2.4% | [4] -11.8% | [5] -7.85% | [6] -29.6%
